This note sets out measurements from PubChem BioAssay (NCATS).

Experiment [1] in a line: qHTS profiling for inhibitors of Plasmodium falciparum (HB3) proliferation (AID 743324; active = well fitted curve in the direction sought with a large enough effect; an effect the other way counts as inactive or inconclusive;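 note: 100% = DMSO vehicle wells and 0% = artemisinin-treated control wells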). The conditions noted are these: Plasmodium falciparum HB3 blood-stage proliferation; at 28.7 µM (top of the series) unless noted. In short, it runs like this: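 P. falciparum HB3 grown in erythrocytes (0.3% parasitemia, 2.5% hematocrit final) with compound for 72 h at 37 C, 5% CO2. Parasite DNA detected by SYBR Green after saponin/triton lysis overnight; normalized to 0.29 uM artemisinin and DMSO.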

A short description of experiment [2]: qHTS profiling of the MIPE4 collection as inhibitors of Plasmodium falciparum (3D7) proliferation (AID 743344).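 Note: scaled between DMSO vehicle wells and 0.29 µM artemisinin as full inhibition.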 The conditions noted are these: P. falciparum 3D7 in erythrocytes, SYBR Green DNA fluorescence, 72 h; at 28.5 µM (top of the series) unless noted. In short, it runs like this: (§1)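 Erythrocytes infected with P. falciparum (0.3% parasitemia, 2.5% hematocrit) incubated with compounds 72 h at 37 C, 5% CO2. Lysis with saponin/Triton buffer containing SYBR Green I, overnight at room temperature in the dark; DNA fluorescence (485/535 nm) normalised to 0.29 uM artemisinin and DMSO.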

A short description of experiment [3]: qHTS profiling of the MIPE4 collection as inhibitors of Plasmodium falciparum (DD2) proliferation (AID 743345). Particulars: P. falciparum Dd2 in erythrocytes, SYBR Green DNA, 72 h; at 28.5 µM (top of the series) unless noted. In short, it runs like this: as §1
Experiment [4] in a line: qHTS profiling of the MIPE4 collection as inhibitors of Plasmodium falciparum (DD2) proliferation (Rep 2) (AID 743346). The conditions noted are these: P. falciparum Dd2 in erythrocytes, SYBR Green DNA, 72 h; at 28.5 µM (top of the series) unless noted. A digest of the protocol: as §1
(In general: Quantitative high-throughput screening tests each substance at several concentrations.)

Experiment [5] can be described thus: qHTS profiling of the MIPE4 collection as inhibitors of Plasmodium falciparum (HB3) proliferation (AID 743347).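 Note: plate controls were DMSO vehicle wells for no effect and artemisinin wells for full effect.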 The conditions noted are these: P. falciparum HB3 in erythrocytes, SYBR Green DNA, 72 h; at 28.5 µM (top of the series) unless noted. In short, it runs like this: as §1
The nature of experiment [6]: High-throughput drug toxicity screening in the BPDCN cell line Gen2.2 (AID 1224824).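 Note: cells exposed to compounds for 48 h before reading.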 The conditions noted are these: Gen2.2 BPDCN cells; at 45.8 µM (top of the series) unless noted. A digest of the protocol:
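Readout is ATP luminescence from Gen2.2 cells after two days of drug exposure in serum-containing medium at 37 °C. Values express percent activity, with vehicle defining full signal and 9.2 uM bortezomib defining zero.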

Experiment [7] is described as follows: High-throughput drug toxicity screening in the BPDCN cell line Cal-1 (AID 1224825). Particulars: Cal-1 BPDCN cell viability, qHTS; at 45.8 µM (top of the series) unless noted. In short, it runs like this:
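Cal-1 cells, 500 per well in phenol-red-free RPMI with 10% FBS, exposed to compounds for 48 hours at 37C, 5% CO2. Viability read by CellTiter-Glo luminescence; percent activity normalized to DMSO (100%) and 9.2 uM bortezomib final (0%).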

A short description of experiment [8]: qHTS assay for measurement of the activity of small molecule inhibitors on Zika virus induced Caspase-3 activity in human iPSC derived neural progenitor cells (hNPCs) (AID 1224857; active = well fitted curve in the direction sought with a large enough effect; an effect the other way counts as inactive or inconclusive; note: % of control where 0% means no effect; nearly all actives have a fitted effect of over 65% in size). A digest of the protocol:
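In medium with heparin 2 ug/ml and cyclopamine 2 uM, hNPCs (350 cells/well) received compound for one hour and then Zika virus at 2 FFU/cell; caspase activity was measured by Caspase-Glo 3/7 luminescence 6 h post-infection.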

Experiment [9] is described as follows: qHTS assay for measurement of the activity of small molecule inhibitors on Zika virus induced Caspase-3 activity in human astrocytoma cells (AID 1224859; active = well fitted curve in the direction sought with a large enough effect; an effect the other way counts as inactive or inconclusive;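 note: plate controls were ZIKV-infected untreated cells for no effect and uninfected cells for full effect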). A digest of the protocol:
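A cell-based luminescent caspase-3/7 assay used SNB-19 cells infected with ZIKV (2 FFU/cell) for 6 h following 1 h compound pretreatment.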

Experiment [10] can be described thus: qHTS Screen of the MIPE 4.0 Collection Against Ewings Sarcoma (RDES) (AID 1259252; active = well fitted curve in the direction sought with a large enough effect; an effect the other way counts as inactive or inconclusive; note: nearly all actives have a fitted effect of over 35% in size; note: potency is the fitted concentration of half-maximal effect). In short, it runs like this:
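Log-phase cells in RPMI with 5% FBS attached for 4 h, then received compounds as a titration for 48 h at 37C, 5% CO2. Viability was read by CellTiter-Glo luminescence and normalized to DMSO and no-cell wells.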

Structures are written as SMILES. Results filed as inconclusive are left out. Activity calls are given as the source filed them. Unless noted, the rule behind the calls is not given here.

As to `CN(C)CCCNC(=O)c1ccc(-c2cc(O)c3ncccc3c2)cc1`, the remaining proliferation (% of control), lower = more inhibition in experiment [1] is 5.15%. Further, the parasite growth, % of DMSO control in experiment [2] was 25.8%. The parasite growth remaining, % of DMSO control (lower = more inhibition) in experiment [3] was 15.1%. Besides, in [4], the parasite growth, % of control (lower = inhibition) worked out at 23.5%. In experiment [5], this compound registered a growth, % of control of 8.59%. In experiment [6], the cell viability, % of control (lower = more cytotoxic) came to 48.4%. Further, the viability (% of control) in experiment [7] was found to be 19.6%. The Potency entry in experiment [8] and in experiment [9] was “inactive” throughout. Besides, in experiment [10], the Potency is 16.6 µM (active).
In turn, `COc1c(C)cnc(Cn2cnc3c(Cl)nc(N)nc32)c1C` gave a remaining proliferation (% of control), lower = more inhibition in [1] of 9.05%. Further, the parasite growth, % of DMSO control in [2] was determined as 28.9%. In [3], the parasite growth remaining, % of DMSO control (lower = more inhibition) stood at 49.8%. In [4], the parasite growth, % of control (lower = inhibition) is 31.8%. In experiment [5], this compound displayed a growth, % of control of 21.1%. In [6], the cell viability, % of control (lower = more cytotoxic) stood at 9.9%. The same compound returned a viability (% of control) in experiment [7] of 18.7%. Further, the Potency entry in [8] and in experiment [9] was “inactive” throughout. Also, the Potency in [10] was 0.187 µM (active).
`COc1cc([C@@H]2c3cc4c(cc3[C@@H](O[C@@H]3O[C@@H]5CO[C@@H](C)O[C@@H]5[C@H](O)[C@@H]3O)[C@H]3COC(=O)[C@H]23)OCO4)cc(OC)c1O` had a remaining proliferation (% of control), lower = more inhibition in experiment [1] of 11.4% [at 9.63 µM]. The compound also came in with a parasite growth, % of DMSO control in experiment [2] of 10.3%. In addition, the parasite growth remaining, % of DMSO control (lower = more inhibition) in [3] was 11%. Further, the parasite growth, % of control (lower = inhibition) in experiment [4] worked out at 140%. Moreover, the growth, % of control in [5] came to 4.48%. The cell viability, % of control (lower = more cytotoxic) in [6] came out at 57.1%. In addition, the viability (% of control) in experiment [7] stood at 8.03%. Besides, the Potency entry in [8] and in [9] was “inactive” in each case. Further, in [10], the Potency was 1.05 µM (active).
The compound `Cc1c(C(=O)Nc2ccc(N3C[C@@H](C)O[C@@H](C)C3)nc2)cccc1-c1ccc(OC(F)(F)F)cc1` had a remaining proliferation (% of control), lower = more inhibition in experiment [1] of 55.5%. The parasite growth, % of DMSO control in [2] worked out at 54.5%. Besides, in [3], the parasite growth remaining, % of DMSO control (lower = more inhibition) was 72.7%. In experiment [4], the parasite growth, % of control (lower = inhibition) worked out at 54.1%. The compound further gave a growth, % of control in experiment [5] of 46.7%. In [6], the cell viability, % of control (lower = more cytotoxic) was 10.2%. The compound further returned a viability (% of control) in experiment [7] of 53.5%. Also, the Potency result in experiment [8] and in [9] was “inactive” throughout. Besides, the Potency in experiment [10] was 13.2 µM (active).
`CC(C)C[C@@H](C(=O)N[C@H](C(=O)OC1CCCC1)c1ccccc1)[C@H](O)C(=O)NO` had a remaining proliferation (% of control), lower = more inhibition in experiment [1] of 11%. Moreover, the parasite growth, % of DMSO control in experiment [2] was found to be 15.1%. Moreover, the parasite growth remaining, % of DMSO control (lower = more inhibition) in experiment [3] was found to be 21.7%. This compound also showed a growth, % of control in experiment [5] of 7.8%. The cell viability, % of control (lower = more cytotoxic) in experiment [6] turned out to be 6.81%. Further, in experiment [7], the viability (% of control) came out at 8.67%. Moreover, the Potency result in experiment [8] and in experiment [9] was “inactive” throughout. In experiment [10], the Potency was 26.4 µM (active).
Consider `C[C@H](CCC(=O)O)[C@H]1CC[C@H]2[C@H]3[C@@H](CC[C@]12C)[C@@]1(C)CC[C@@H](O)C[C@H]1C[C@@H]3O`, for which the cell viability, % of control (lower = more cytotoxic) in [6] was determined as 75.1%. The compound also showed a viability (% of control) in experiment [7] of 35.2%. Further, the Potency entry in [8], in [9] and in experiment [10] was “inactive” in each case.
Turning to `CO[C@H]1/C=C\O[C@@]2(C)Oc3c(C)c(O)c4c(O)c(c(C=NN5CCN(C6CCCC6)CC5)c(O)c4c3C2=O)NC(=O)C(C)=CC=C[C@H](C)[C@H](O)[C@@H](C)[C@@H](O)[C@@H](C)[C@H](OC(C)=O)[C@H]1C`, in [2], the parasite growth, % of DMSO control amounted to 4.38%. Further, the parasite growth remaining, % of DMSO control (lower = more inhibition) in experiment [3] came to 6.13%. Besides, the parasite growth, % of control (lower = inhibition) in experiment [4] came to 8.54%. Further, the growth, % of control in experiment [5] came out at 2.45%. Further, in experiment [6], the cell viability, % of control (lower = more cytotoxic) came to 1.16%. The compound further came in with a viability (% of control) in experiment [7] of 0.727%. The Potency result in experiment [8] and in experiment [9] was “inactive” in each case. Further, in [10], the Potency was 0.0418 µM (active).
In turn, `CC1=C[C@@H]2[C@@H]([C@@H](O)C[C@@]3(C)[C@H]2C[C@@H](C)[C@]3(O)C(=O)CO)[C@@]2(C)Cc3cnn(-c4ccccc4)c3C=C12` gave a remaining proliferation (% of control), lower = more inhibition in experiment [1] of 0.0764%. Besides, the parasite growth remaining, % of DMSO control (lower = more inhibition) in experiment [3] is 8.93%. Besides, the parasite growth, % of control (lower = inhibition) in experiment [4] amounted to 46.9%. Moreover, the growth, % of control in [5] is 11.6%. The cell viability, % of control (lower = more cytotoxic) in [6] was found to be 24.4%. The compound further returned a viability (% of control) in [7] of 32.5%. Also, the Potency result in experiment [8] and in [9] was “inactive” each time. Besides, the Potency in [10] is 23.5 µM (active).
In turn, `NC(=O)c1noc([C@H](CCCC2CCCCC2)CC(=O)NO)n1` displayed a parasite growth, % of DMSO control in experiment [2] of 33.9%. Moreover, in experiment [3], the parasite growth remaining, % of DMSO control (lower = more inhibition) came out at 125%. In experiment [4], the parasite growth, % of control (lower = inhibition) was 30.9%. The compound also returned a growth, % of control in experiment [5] of 48.3%. Moreover, the cell viability, % of control (lower = more cytotoxic) in experiment [6] stood at 20%. For the same compound, the viability (% of control) in experiment [7] was 7.18%. The Potency result in experiment [8] and in experiment [9] was “inactive” in each case. In addition, in experiment [10], the Potency is 8.33 µM (active).
In [2], `CCCCCCCCCCCCCCCC(=O)O[C@H]1[C@@H](O)[C@@H](O)[C@@H]([C@H](NC(=O)[C@@H]2C[C@@H](CCC)CN2C)[C@H](C)Cl)O[C@@H]1SC` yielded a parasite growth, % of DMSO control of 31.4%. Further, the parasite growth remaining, % of DMSO control (lower = more inhibition) in experiment [3] was found to be 11%. Also, in [4], the parasite growth, % of control (lower = inhibition) came out at 20.4%. For the same compound, the cell viability, % of control (lower = more cytotoxic) in experiment [6] stood at 218%. Also, the viability (% of control) in experiment [7] turned out to be 94.5%. Moreover, the Potency entry in [8], in experiment [9] and in [10] was “inactive” each time.
